# Inconclusive results are not listed. Calls of active or inactive are those of the source. Calls follow the shape of the dose curve; as a rule, active = well fitted activation curve with a large enough effect; inconclusive = small, poorly fitted or top-dose-only effect; inactive = flat fitted curve, though single readings scatter.
# Assay: qHTS assay to identify small molecule phospholipidosis (PLD) inducers (AID 1259344)
# Details: HepG2 phospholipidosis, LipidTOX Red imaging, 24 h; series mostly up to 38.3 µM; PLD induction: at the top concentration
# How it was run: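 Fluorescent phospholipid staining (LipidTOX Red) measured by automated microscopy in fixed HepG2 cells after 24 h treatment; nuclei counterstained with Hoechst 33342; amiodarone as reference inducer.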
# % is scaled to controls: 0 for no effect and ±100 for the full control effect.
SMILES,PLD induction,Potency
Cc1cccc(C)c1NC(=O)C1CCCCN1C (stereo not given),0.739% (inactive),–
CCCCCCCCCCCCCCCC(=O)OC[C@H](COP(=O)([O-])OCC[N+](C)(C)C)OC(=O)CCCCCCCCCCCCCCC,-0.199% (inactive),–
O=C(Cn1cnnn1)N[C@@H]1C(=O)N2C(C(=O)O)=C(CSc3nncs3)CS[C@H]12,–,inactive
C=CC1=C(C(=O)O)N2C(=O)[C@@H](NC(=O)/C(=N\O)c3csc(N)n3)[C@H]2SC1 (stereo in doubt),–,inactive
O=C(O)[C@H]1CN(C/C=C/P(=O)(O)O)CCN1,0.469% (inactive),–
CC(C)(C)c1ccc2c(S(=O)(=O)O)c(C(C)(C)C)ccc2c1,–,inactive
CO/N=C(\C(=O)N[C@@H]1C(=O)N2C(C(=O)[O-])=C(C[n+]3ccc(N)n3CCO)CS[C@H]12)c1csc(N)n1,0.43% (inactive),–
NC(=O)[C@@H]1CCCN1C(=O)[C@H](Cc1cnc[nH]1)NC(=O)[C@@H]1CCC(=O)N1,-0.459% (inactive),–
O=C1C2CC3CC1CC(O)(C3)C2,0.237% (inactive),–
OCC1(CO)COC(C(Cl)(Cl)Cl)OC1,-0.312% (inactive),–

# — PubChem BioAssay (Tox21)
